Experimental data published in PubChem BioAssay AID1745846 (National Center for Advancing Translational Sciences (NCATS), 2022).
In all, about 1,400 compounds went through this assay and about 30 (2%) were called active. Inconclusive results (about 15%) are left out. The entries come from a sample that favours actives as a whole. Values without a mark were called inactive. Calls follow the shape of the dose curve; as a rule, active = well fitted inhibition curve with a large enough effect; inconclusive = small, poorly fitted or top-dose-only effect; inactive = flat fitted curve, though single readings scatter.

test: Firefly Luciferase Counterscreen for Inhibitors of ATXN expression; details: luminescence; series mostly up to 57.5 µM; activity change, negative = inhibition: at the top concentration
Description: University of Utah School of Medicine, Salt Lake City, Utah
Spinocerebellar ataxia type 2 (SCA2) is a multisystem neurodegenerative disease caused by a dominantly acting mutation leading to expansion of a polyQ domain in the ataxin-2 protein (ATXN2). SCA2 patients develop progressive ataxia and later lose function in other neuronal systems. Prominent parkinsonian signs develop in some patients. Like many neurodegenerative disorders, no symptomatic or disease-modifying treatments are known.
The primary objective of the proposed research is to identify compounds inhibiting ATXN2 expression and to test them for efficacy in SCA2 mouse models. We have developed a cell-based assay paired with an in vivo mouse model using identical luciferase expression constructs. This approach takes advantage of an ATXN2-luciferase transgene, with the luciferase gene flanked by the upstream and downstream portions of the ATXN2 gene. Here we describe a 5-7 dose quantitative high thoroughput screen (qHTS) for compounds lowering ATXN2 expression. We screened the NIH Molecular Libraries Small Molecule Repository (MLSMR) and NCGC's mechanistically annotated (MIPE) and drug repurposing (NPC) collections of compounds for lowering expression of an ATXN2-luciferase reporter in HEK-293 cells. The assay is a multiplexed cell viability assay to ensure target reduction in the absence of cytotoxicity. Secondary qHTS assays included a CMV-luciferase reporter expressed in HEK-293 cells as well as a biochemical assay using recombinant luciferase to detect inhibitors of the reporter enzyme. Compounds that inhibit ATXN2 expression but is not cytotoxic were selected for confirmatory and secondary screens.
PROTOCOL TABLE (as described by Inglese J, Shamu CE and Guy RK. 2007)
SEQUENCE No. (e.g., 1, 2, 3, etc.); […] (e.g., Cells, Incubation, Reagent, etc.); VALUE; DESCRIPTION.
2; Compounds; 23 nL; Kalypsis pintool (Wako USA) equipped with a 1536-well pin head.
3; Enzyme; 1 uL; recombinant firefly luciferase (prepared in 50 mM Tris HCl pH7.5, 10 mM MgCl2, 0.05% BSA, 0.01% Tween20) at final concentration of 10 nM. Wells containing buffer only were used as control (set as 100% inhibition when normalizing data).
4; Incubation; 10 min; room temperature.
5; Detection; Luminescence; Viewlux plate reader (PerkinElmer).
NOTES (numbers refer to Sequence numbers above)
1. Luciferase substrate is added to 1536 well, Greiner white assay plate. Evaporation was prevented by covering assay plates with metal lids containing holes to allow gas diffusion.
2. Compounds were added in a dose response manner with the final concentrations of 57, 11.4, 2.28, 0.46, 0.091, 0.018, 0.0037 uM. Vehicle-only plates, with DMSO being pin-transferred to columns 5-48, were inserted uniformly at the beginning and the end of each library to monitor and record any shifts in assay performance.
3. Recombinant firefly luciferase (10 nM final concentration) is added to the assay plate.
5. End-point luminescence is then measured on the Viewlux (PerkinElmer) imager equipped with a clear emission filter using a 2 sec exposure.
Inglese J, Shamu CE and Guy RK, Reporting data from high throughput screening of small molecule libraries, Nature Chemical Biology, 2007, 3(8): 438-441. doi.org/10.1038/nchembio0807-438.
% is scaled to controls: 0 for no effect and ±100 for the full control effect; potency is read from the fitted curve at half-maximal effect.

Row | Compound | activity change, negative = inhibition | Potency
1 | O=C(CCc1ccccc1)NC(c1cccs1)c1cc(Cl)c2cccnc2c1O (stereo not given) | -2.15% | 
2 | CCOC(=O)CSc1cccc2cccnc12 | -10.6% | 
3 | CC1(C(=O)Nc2cnc3ccccc3c2)CCN1C(=O)c1ccccc1CCc1ccccc1 (stereo not given) | -1.11% | 
4 | COc1ccc(C(=O)NNC(=S)NC(=O)c2ccccc2)cc1 | -14.8% | 
5 | O=C(N/N=C/c1ccc([N+](=O)[O-])s1)c1ccccc1 | -19.8% | 
6 | CN1OC[C@@H]2CN[C@H](c3ccc(-c4cc5ccccc5o4)cc3)C[C@@H]21 |  | 0.316 µM (active)
7 | CCCCOC(=O)/C=C\C(=O)NC(N)=O | 1.17% | 
8 | COc1ccc(C(NC(C)=O)c2cc(Cl)c3cccnc3c2O)cc1OC (stereo not given) | -18.1% | 
9 | CCOC(=O)c1c(C)nn(-c2ccc(NC(=O)c3cccs3)cc2)c1C | -9.56% | 
10 | CC(C)C1C(=O)N(Cc2cn(CCC3OCCO3)nn2)CCS(=O)(=O)N1Cc1ccc(-c2ccc(Cl)cc2)cc1 (stereo not given) | -3.28% | 
11 | Cc1cc(/C=N/n2c(COc3ccccc3)nc3ccccc3c2=O)c(O)c([N+](=O)[O-])c1 |  | 15.8 µM (active)
12 | C=CCc1cccc(/C=N/NC(=O)C[n+]2ccccc2)c1O | 49.8% | 
13 | COc1ccc(-c2cnc3c(NC=O)cc(-c4ccccc4OC)cn23)cc1OC | -3.03% | 
14 | COc1ccccc1Cc1c(-c2ccco2)nc2c(C)cc(Br)cn12 |  | 15.8 µM (active)
15 | O=C(Nc1ccc(N2CCN(C(=O)c3cccs3)CC2)c(Cl)c1)c1cccnc1 | -0.903% | 
16 | CCN1CCS/C1=C\C=C\C1=[N+](CC)CCS1 | -3.22% | 
17 | COC(=O)Cc1ccc(NC(=S)N2CCN(c3cc(Cl)ccc3C)CC2)cc1 | -10.2% | 
18 | O=C(CSc1n[nH]c(-c2ccccn2)n1)Nc1ccccc1 | -13.1% | 
19 | CN(C)CCCN(C(=O)c1ccc(S(=O)(=O)N(C)Cc2ccccc2)cc1)c1nc2cc3c(cc2s1)OCO3 | 0.991% | 
20 | CSCc1nnc(NC(=O)c2ccc(S(=O)(=O)N3CCCCC3C)cc2)o1 (stereo not given) | -18.2% | 
21 | Cn1c(CO)cnc1SCC(=O)c1ccc(Br)cc1 | -8.93% | 
22 | COc1cccc2c1C1COC3C4CC(C(=O)O)C(C(C2)N13)N4C (stereo not given) | 2.05% | 
23 | O=S(=O)(c1ccc(F)cc1)c1snnc1-c1ccccc1 | 1.44% | 
24 | CCn1c(C)cc(C(=O)COC(=O)c2ccccc2[N+](=O)[O-])c1C |  | 0.0178 µM (active)
25 | CN(C)CCCN(C(=O)c1ccco1)c1nc2ccc(Br)cc2s1 | -9.87% | 

Row | Compound | activity change, negative = inhibition | Potency
26 | O=[N+]([O-])c1c(Nc2ccccn2)cc(Cl)c2nonc12 | -10.4% | 
27 | CC(OC(=O)c1cc(Br)ccc1O)C(=O)Nc1ccc(S(=O)(=O)N2CCCC2)cc1 (stereo not given) | -2.03% | 
28 | O=C(Nc1nc(-c2ccccc2)cs1)c1ccccc1NS(=O)(=O)c1ccc(F)cc1 |  | 28.2 µM (active)
29 | Cc1ccc(C(C)C)c(OCc2ccc(C(=O)N/N=C/c3ccc(O)cc3O)cc2)c1 | -15.1% | 
30 | COCCCNCCCOc1ccc(Cl)cc1C(C)(C)C | 1.71% | 
31 | O=C(NNCc1ccccc1)c1ccccc1 |  | 10 µM (active)
32 | Fc1ccc(Nc2nnc(C(F)(F)F)s2)cc1Cl | -13.2% | 
33 | CCOC(=O)c1c(C)sc2c1N(C(=O)CN(CC)CC)c1cc(Cl)ccc1S2 | 0.238% | 
34 | CN(C(=O)c1cnc(N2CCN(c3ncccn3)CC2)c2ccccc12)c1ccc(Cl)cc1 | 2.16% | 
35 | Cc1nc2ccccc2c(=O)n1/N=C/c1c(O)ccc2oc3c(c12)CCCC3 | -0.379% | 
36 | COc1ccccc1-c1cc2nc(-c3ccccc3)cc(N3CCN(C(=O)c4ccco4)CC3)n2n1 | -6.68% | 
37 | COC(=O)c1sc(NC(=O)c2ccc(OC)cc2OC)nc1C |  | 0.1 µM (active)
38 | Cc1ccc(OCCCC(=O)NNC(=O)c2ccccn2)cc1 | -1.95% | 
39 | O=C(COc1nsnc1N1CCOCC1)N/N=C/c1ccccc1O | -13.4% | 
40 | CCc1nc2ccc(C(=O)Nc3cccc(NS(C)(=O)=O)c3)cn2c1N(C)CCCc1ccccc1 | -2.96% | 
41 | S=C(NCc1cccnc1)Nc1ccc(Oc2ccc(Cl)cc2)cc1 | -0.796% | 
42 | CC(C)n1cnc2c(N(C)c3ccccc3)nc(N(CCN(C)C)Cc3ccccc3)nc21 | 0.895% | 
43 | Cc1cccc(C(=O)N/N=C2\CS(=O)(=O)N(C)c3ccsc32)c1 | -9.38% | 
44 | COc1ccccc1-c1cc(NC=O)c2ncc(-c3ccc(F)cc3)n2c1 | -1.97% | 
45 | Cc1cc(C(=O)N/N=C/c2c(CO)cnc(C)c2O)c2ccccc2n1 | -2.35% | 
46 | OC(CNCCc1ccccc1)COc1ccc(OCC(O)CNCCc2ccccc2)cc1 (stereo not given) | 3.74% | 
47 | CN(C)CCNc1ccc(CO)c2sc3ccc(O)cc3c(=O)c12 | -5.83% | 
48 | C[C@@H](CN1C2=NC[C@H](Cc3ccccc3)N2C[C@H]1Cc1ccc(O)cc1)NC(=O)CCC1CCCCC1 | 1.67% | 
49 | O=C(CN1C(=O)c2ccccc2S1(=O)=O)c1ccc(Cl)cc1Cl |  | 0.562 µM (active)
50 | Cc1sc2ncnc(NCC(O)c3ccc([N+](=O)[O-])cc3)c2c1C (stereo not given) | -0.514% | 
